Measured values published in PubChem BioAssay.
Values without a mark were called inactive. Activity calls are given as the source filed them.

Experiment: plasmodial surface anion channel blockers, osmotic lysis – cell-based, P. falciparum Indochina, OD700, 2 h, primary screen (AID 1155);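 also: lysis reports solute entry through the parasite surface anion channel PSAC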
Settings: P. falciparum Indochina infected erythrocytes, higher = more signal, called active from +8 up or from −8 down

Point of comparison: `CC(CCN1CCCCc2nc(C)c(C)cc21)=NO[C@@H](C)c1cc(-c2c(C)cc(C)cc2C)no1`, z-score 0.49. Against it:
- CC(=O)OC[C@H]1O[C@@H](ON=C(C)C)[C@H](OC(C)=O)[C@@H](OC(C)=O)[C@@H]1OC(C)=O — higher, 1.12
- CC(C)=CCCC(C)=CCON=C1[C@H]2CCn3c(=O)n(-c4ccccc4)c(=O)n3[C@H]2[C@H](O)[C@@H]2O[C@H]12 — higher, 0.635
- COC(=O)CC=C[C@@H](C)[C@@H](C=NOC[C@@H](C)[C@H](OCc1ccccc1)C(C)C)OC — lower, 0.319
- CCOC(=O)CCN1C(=O)[C@H]2[C@H]3[C@H](O)[C@H](O)CC(=NO[C@@H]4O[C@H](CO)[C@@H](O)[C@H](O)[C@H]4O)[C@@H]3CC[C@H]2C1=O — lower, 0.155
- COC(=O)[C@H](C)NC(=O)CCC1CC(OC(=O)NCc2ccc3c(c2)OCO3)CC2(CCCC(COC(=O)NCCc3ccc(Cl)cc3)O2)O1 (stereo partly specified) — lower, 0.223
- CC(CCN1CCCc2nc(C)c(C)cc21)=NOC[C@@H](O)COCc1ccco1 — lower, 0.281
- C[C@H]1CC[C@@H](C(=O)O)N[C@@H]1c1ccc(C#Cc2ccccc2)cc1 — lower, -0.0838
- COc1ccc(O[C@H]2C=C[C@@H](c3ccccc3)O[C@@H]2COC(=O)NCc2cccc3ccccc23)cc1 — higher, 0.896
- CC(C)CON=C1C[C@@H](O)[C@@H](O)[C@@H]2[C@@H]3C(=O)N(C(C)(C)C)C(=O)[C@@H]3CC[C@@H]12 — lower, -0.692
- CC(C)CON=C1[C@H]2CCn3c(=O)n(C)c(=O)n3[C@H]2[C@H](O)[C@@H]2O[C@H]12 — lower, -0.165
- CCOC(=O)CCN1C(=O)[C@H]2[C@H]3[C@H](O)[C@H](O)CC(=O)[C@@H]3CC[C@H]2C1=O — lower, 0.411
- CC1(C)O[C@H]2OC([C@H](O)CON3C(=O)c4ccccc4C3=O)[C@H](O)[C@H]2O1 (stereo partly specified) — lower, -0.215
- COCC#Cc1ccc([C@@H]2N[C@H](C(=O)O)CC[C@H]2C)cc1 — lower, -0.478
- O=C1C[C@H](c2ccccc2)[C@H](c2ccc(Br)cc2)O1 — lower, -1.13
- CCCNC(=O)OC[C@H]1O[C@H](CCON=C[C@@H](NS(=O)(=O)c2ccc(C)cc2)[C@H](C)C=CCC(=O)OC)C=C[C@@H]1Oc1ccc(OC)cc1 — higher, 1.2
- CCOC(=O)[C@H](Cc1ccccc1)NC(=O)CCC1CC(OC(=O)NCCc2ccc(F)cc2)CC2(CCCC(COC(=O)NCCOc3ccccc3)O2)O1 (stereo partly specified) — lower, 0.363
- C=CC[C@@H]1C=C[C@H](Oc2ccc(C)cc2)[C@@H](COC(=O)NCc2cccc3ccccc23)O1 — higher, 0.852
- O=C1C2=CC[C@H]3C(=O)N(C[C@@H]4CCCO4)C(=O)[C@H]3[C@H]2[C@H](O)[C@@H]2O[C@H]12 — higher, 0.59
- CSCC[C@@H]1NC(=O)CC=C[C@@H](C)COC(=O)[C@H](C)COC1=O — lower, -1.3
- COC(=O)[C@H](Cc1ccccc1)NC(=O)[C@@H](C)CO — lower, -0.824
- O=C1[C@H]2[C@H]3[C@H](O)[C@H](O)CC(=NOCc4ccccc4)[C@@H]3CC[C@H]2C(=O)N1c1cccc(Oc2ccccc2)c1 — higher, 1.72
- CC(C)C(=O)N[C@H]1CCCN1C(=O)C=Cc1ccccc1 — higher, 0.627
- CCN1C(=O)[C@H]2[C@H]3[C@H](O)[C@H](O)CC(=NOCC(C)C)[C@H]3CC[C@H]2C1=O — lower, -0.0288
- C#CCCCON=C1[C@H]2CCn3c(=O)n(Cc4cc5c(cc4Cl)OCO5)c(=O)n3[C@H]2[C@H](O)[C@@H]2O[C@H]12 — higher, 0.581
- COC(=O)[C@H](C)NC(=O)CCC1CC(OC(=O)NCc2cccc3ccccc23)CC2(CCCC(COC(=O)NCCOc3ccccc3)O2)O1 (stereo partly specified) — higher, 0.622
- CO[C@H]1COC(=O)CC=C[C@@H](C)COC(=O)[C@H]2CCCN2C(=O)CC=C[C@H]1C — lower, -0.25
- O=C1C[C@@H](O)[C@@H](O)[C@@H]2[C@@H]3C(=O)N(C4CCCCC4)C(=O)[C@@H]3CC[C@@H]12 — lower, 0.14
- CN1CCc2nc(-c3ccccc3)c(-c3ccccc3)cc2C1 — lower, -0.0787
- CC(CCC(=O)OC[C@H]1O[C@H](C#Cc2ccccc2)C=C[C@@H]1Oc1ccc(C)cc1)=NOC(C)CN1CCCCc2nc(C)c(C)cc21 (stereo partly specified) — lower, 0.459
- CO[C@@H]1C=CCC(=O)N[C@@H](C)C(=O)OC[C@@H](OC)[C@H](C)C=CCC(=O)OC[C@H]1C — lower, 0.233
- CO[C@@H]1[C@H](O)CO[C@H]1C=Cc1ccccc1 — lower, 0.178
- CO[C@H]1COC(=O)[C@H](CCSC)NC(=O)CC=C[C@@H](C)[C@H](OC)COC(=O)[C@@H](OCc2ccccc2)C=C[C@@H]1C — lower, 0.191
- COc1ccc(OC[C@H]2CN3[C@@H](CC[C@@H](C)[C@@H]3c3ccc(Br)cc3)C(=O)O2)cc1 — higher, 1.25
- COc1ccc(O[C@H]2C=C[C@@H](c3ccccc3)O[C@@H]2CO)cc1 — higher, 1.29

In the case of `COc1cccc([C@H](O)Cn2cc(-c3ccc(CON=C(C)C)cc3)nn2)c1`, the z-score is reported as 12.2 (active).
